High-throughput results deposited in PubChem BioAssay by National Center for Advancing Translational Sciences (NCATS).
Shiga inhibitor – Shiga toxin inhibition; Vero cells, Shiga toxin protein synthesis inhibition reporter; inhibition, % at 38.7 µM; hit rate 9.2% among 290,000; in the data active means inhibition mostly above about 28%, no sharp cut-off; inactive means mostly below about 43%; further: 0% is about no effect
CHX counter – affects cycloheximide protein synthesis inhibition readout, counter-screen; max response, %; cell reporter, cycloheximide protein synthesis inhibition counterscreen; AID 2314; hit rate 12% among 300,000; in the data active means max response mostly above about 13%, no sharp cut-off; inactive means mostly below about 14%; further: read at 38.3 µM for the half of the compounds with a filed dose; 0% is about no effect
TbPYK inhibitor – inhibitors of Trypanosoma brucei pyruvate kinase. Q57TT1. TbPYK enzyme, Kinase-Glo Plus ATP luminescence, 45 min. Potency, µM (doses to about 76.8 µM), without a hit: at the top dose activity, negative = inhibition, usual class: inhibitors. hit rate 0.12% among 410,000. AID 624173; further: potency means the concentration at half of the fitted maximal effect; on the % scale 0 is the no-effect control and ±100 the full control effect; nearly all actives have a fitted effect of over 50% in size
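TbPYK + substrate in 50 mM TEA pH 7.2, 100 mM KCl, 10 mM MgCl2, 0.05% BSA, 0.01% Tween-20; cpd pinned; ADP 130 uM final; 45 min RT; Kinase-Glo Plus 10 min; luminescence endpoint.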
LmPK inhibitor – blocks Leishmania mexicana pyruvate kinase activity; Q27686; purified LmPK, Kinase-Glo ATP luminescence, 1 h; Potency, µM (doses to about 57.5 µM), for inactives: at the top dose activity change, negative = inhibition, actives largely listed as inhibitors; hit rate 0.37% among 290,000; further: potency means the concentration at half of the fitted maximal effect; on the % scale 0 is the no-effect control and ±100 the full control effect
Target sequence (Q27686 whole entry, looked up): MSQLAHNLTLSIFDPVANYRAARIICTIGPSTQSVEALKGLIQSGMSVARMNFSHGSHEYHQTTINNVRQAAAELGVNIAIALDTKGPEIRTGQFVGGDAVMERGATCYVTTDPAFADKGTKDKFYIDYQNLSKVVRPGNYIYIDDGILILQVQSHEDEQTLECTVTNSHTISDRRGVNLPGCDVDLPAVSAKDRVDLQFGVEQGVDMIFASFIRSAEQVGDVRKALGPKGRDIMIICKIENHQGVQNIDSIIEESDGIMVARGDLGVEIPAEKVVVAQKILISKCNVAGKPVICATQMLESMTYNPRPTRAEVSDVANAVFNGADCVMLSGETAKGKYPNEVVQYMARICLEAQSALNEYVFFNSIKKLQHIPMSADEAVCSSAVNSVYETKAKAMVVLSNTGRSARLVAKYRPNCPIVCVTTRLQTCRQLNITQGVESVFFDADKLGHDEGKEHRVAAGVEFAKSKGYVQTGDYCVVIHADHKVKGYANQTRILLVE
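ATP generated from ADP (0.1 mM) and PEP (0.5 mM) by 0.1 nM LmPK over 1 h at room temperature (pH 7.2 imidazole buffer) was detected by coupled luciferase luminescence. Values were normalized to uninhibited and no-enzyme wells.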
RE007 growth inh – less growth of the S. pombe RE007 Vpr strain; S. pombe RE007 Vpr strain, BacTiter-Glo ATP luminescence, 24 h; Potency, µM (doses to about 92.2 µM), without a hit: top-dose activity change, negative = less growth, most hits filed as inhibitors; hit rate 0.21% among 360,000; AID 651644; active means well fitted falling curve with a large enough effect; further: potency means the concentration at half of the fitted maximal effect; on the % scale 0 is the no-effect control and ±100 the full control effect; nearly all actives have a fitted effect of over 50% in size
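Fission yeast strain RE007, carrying one chromosomally integrated HIV-1 vpr copy, was seeded at OD 0.01 in PMG+AL medium with 23 nL pinned compound. After 24 h at 30 °C and 99% humidity, viability was read by BacTiter-Glo luminescence.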
FBPA Giardia inh – blocks Giardia fructose-bisphosphate aldolase activity. A8B2U2. purified Giardia FBPA. Potency, µM (top dose mostly 59.6 µM), for inactives: top-dose activity, negative = inhibition, most hits filed as inhibitors. hit rate 0.71% among 290,000. AID 2451; further: potency means the concentration at half of the fitted maximal effect; on the % scale 0 is the no-effect control and ±100 the full control effect; nearly all actives have a fitted effect of over 55% in size
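40 nM FBPA preincubated 10 min at RT with compound (up to 57.5 uM final), then substrate plus GAPDH/TPI/NAD/arsenate coupling and diaphorase/resazurin added. Fluorescence read after 20 min at RT, 525/598 nm.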
An asterisk follows results filed as active; i = inactive; ? = inconclusive; · = no result given; [ ] = another dose, or the depositor's remark. This is one part of a sample in which hits are shown more often than they occur. Unless noted, the call rests on the fitted dose curve; in most records, active means well fitted curve in the direction sought with a large enough effect; inconclusive means small, poorly fitted or top-dose-only effect, or another doubt; inactive means no such curve, though single readings can be large; an effect the other way counts as inactive or inconclusive.

SMILES | Shiga inhibitor | CHX counter | TbPYK inhibitor | LmPK inhibitor | RE007 growth inh | FBPA Giardia inh
Cc1ccc(-n2nc3c(c2NC(=O)C(C)C)CS(=O)(=O)C3)c(C)c1 | -7.2 | 7.6 | 1.3% | 4.6% | 2.9% | 18.7%
CCCCN(C)CCCNC(=O)Cn1ncc2c3ccccc3n(Cc3ccccc3F)c2c1=O | · | · | -0.1% | · | · | ·
O=[N+]([O-])c1cccc(/C=N/N=C\c2ccccc2)c1 | 56.2* | 36.2* | 0.9% | 3.4% | -10.1% | 0.2%
CCOC(=O)N/N=C/c1c(F)c(F)c(F)c(F)c1F | 12.2 | -1.0 | -3.0% | 0.2% | -5.7% | 5.1%
CCOc1ccc(S(=O)(=O)NCCc2cn3ccccc3n2)cc1 | -18.8 | -4.7 | 8.4% | -8.0% | -8.2% | ·
CC(=O)Nc1ccc(OCC=C(Cl)Cl)cc1 | 24.7* | 10.8* | 1.3% | -0.6% | 7.2% | 12.2%
Cc1cc(Cl)ccc1NC(=S)NCCc1ccc(Cl)cc1 | 51.6 | 9.5* | 2.3% | -1.4% | ? | 5.4%
CCCCCc1ccc2cc(C#N)ccc2n1 | · | · | -1.6% | · | -6.5% | ·
COC(=O)c1ccccc1NC(=O)Cn1nnc2sc(-c3ccccc3)cc2c1=O | · | · | 3.4% | · | · | ·
CC1CC(C)CN(CCC(=O)Nc2ccc(Br)cc2)C1 (configuration not stated) | · | -1.2 | -3.1% | 4.9% | 2.3% | -28.7%
Cc1ccc(S(=O)(=O)Cc2csc(N)n2)cc1 | -22.3 | -4.3 | -1.1% | -3.2% | 4.2% | 0.3%
COc1cc(-c2ccno2)ccc1S(=O)(=O)N1CCN(c2ccc(F)cc2)CC1 | · | · | 0.4% | · | · | ·
Cc1ccc(OCC(=O)N(Cc2ccccc2)c2ccccn2)cc1 | 2.8 | 31.8* | -17.8% | -2.7% | 19.0% | -8.1%
COc1cc2ccccc2cc1C(=O)NNC(=O)c1ccccc1O | 7.1 | -2.6 | · | -8.0% | · | ·
CCOc1ccc(OCc2cccc(C(=O)Nc3ccc(CN4CCCCC4)cc3)c2)cc1 | 86.9* | 121.6* | -13.2% | -4.5% | 13.5% | 4.1%
CCOC(=O)c1c(NC(=O)c2cc3n(n2)C(C(F)(F)F)CC(c2cccs2)N3)sc(C)c1C (configuration not stated) | -3.2 | -7.6 | -2.7% | 3.8% | -17.0% | -0.4%
CCOc1ccc(NC(=O)Nc2ccon2)cc1 | 57.5* | 38.6* | -1.5% | 1.2% | -19.6% | 1.4%
Cc1cccc2c(=O)cc(CSc3ccccc3NC(=O)c3cccc(F)c3)[nH]c12 | · | · | -0.9% | · | · | ·
O=C(/C=C/c1ccc2c(c1)OCO2)N1CCCCC1 | 45.2* | 39.1* | 0.5% | -0.4% | -4.8% | -5.8%
Cc1ccnc(NC(=O)CCNC(=O)c2ccccc2Cl)c1 | 123.6* | 35.5* | 4.6% | 0.1% | 3.7% | ·
CCOc1ccccc1-c1nc(C(N)=O)c2c(n1)n(-c1ccc3c(c1)OCO3)c(=O)n2C | · | · | -5.4% | · | · | ·
CCOc1ccccc1CNC(=O)Cn1c(-c2ccccc2)cc(C(C)=O)c1C | · | · | -4.0% | · | · | ·
O=C(CN1C(=O)CCSc2ccc(S(=O)(=O)N3CCCC3)cc21)Nc1cccc(F)c1 | · | · | 2.0% | · | · | ·
CCSc1nnc(NC(=O)c2cc3c(s2)CCCC3)s1 | 10.9 | 25.2 | 1.4% | 8.4% | -12.7% | 1.5%
Cc1ccc(C)c(-c2nc3ccc(N)cc3[nH]2)c1 | 32.9 | 14.2* | 1.7% | -16.4% | -8.3% | -9.2%
SMILES | Shiga inhibitor | CHX counter | TbPYK inhibitor | LmPK inhibitor | RE007 growth inh | FBPA Giardia inh
COc1cc2c(cc1OC)C1O[C@](c3ccsc3)(C2)Oc2c1c(=O)oc1ccc(F)cc21 | i | 15.5* | · | -7.6%[11.5 µM] | · | 2.2%[12.9 µM]
O=C(C1CC(c2ccc(F)cc2)=NO1)N1CCN(c2ccccc2)CC1 (configuration not stated) | -11.2 | -5.3 | 2.0% | -0.3% | 11.0% | 2.6%
Cc1c(-c2cc(C(=O)O)no2)cnn1C | 49.7* | 29.0* | 1.2% | 5.1% | 4.0% | 2.2%
Cc1cccc(NCc2ccc(Br)cc2)n1 | 109.0* | 35.3* | -19.2% | -5.8% | -8.2% | 0.4%
CC(C)(C)c1ccc(C(=O)Nc2cnccn2)cc1 | 40.7* | 27.5* | 2.7% | -15.6% | -7.4% | -8.8%
Nc1ccc(N2CCN(C(=O)c3ccco3)CC2)cc1 | 11.6 | 1.6 | -16.6% | -0.3% | -15.1% | -21.7%
O=C(C[n+]1ccccc1)N/N=C/c1ccccc1Cl | · | · | 0.2% | · | 0.0% | ·
O=S(=O)(N/N=C1/CC(c2ccccc2)Oc2ccccc21)c1ccc(Br)cc1 (configuration not stated) | 25.0 | 28.0* | 1.9% | -2.7% | -19.8% | 5.9%
